Screening data: PubChem BioAssay, National Center for Advancing Translational Sciences (NCATS)
D3 antag: D3 dopamine receptor (human) antagonism | P35462 | D3R cells, DiscoveRx beta-arrestin luminescence, antagonist mode; stronger effect = lower value | max response, negative = inhibition, % | 2.5% of 360,000 active; in the data active = max response below about -50%; inconclusive = no clear call, values can overlap the other calls; note: % is set by controls: 0 for no effect and ±100 for the full control effect
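Cells expressing the human receptor were seeded at 1500 cells/well, incubated overnight at 37 degrees C in 5% CO2, then exposed to library compounds with dopamine controls for 90 minutes at 37 degrees C before luminescent detection.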
GLP1R inv ag: inverse agonists of human GLP-1 receptor; HEK293 GLP-1R CRE-luciferase, luminescence, 24 h; GLP-1R form is constitutively active; Potency, µM (series often up to 38.3 µM), for the others: at the highest dose activity change, negative = inhibition, hits mostly inhibitors; 1.6% of 410,000 active; note: potency is the fitted concentration of half-maximal effect; % is set by controls: 0 for no effect and ±100 for the full control effect; nearly all actives have a fitted effect of over 55% in size
Target sequence (P43220 whole entry, looked up): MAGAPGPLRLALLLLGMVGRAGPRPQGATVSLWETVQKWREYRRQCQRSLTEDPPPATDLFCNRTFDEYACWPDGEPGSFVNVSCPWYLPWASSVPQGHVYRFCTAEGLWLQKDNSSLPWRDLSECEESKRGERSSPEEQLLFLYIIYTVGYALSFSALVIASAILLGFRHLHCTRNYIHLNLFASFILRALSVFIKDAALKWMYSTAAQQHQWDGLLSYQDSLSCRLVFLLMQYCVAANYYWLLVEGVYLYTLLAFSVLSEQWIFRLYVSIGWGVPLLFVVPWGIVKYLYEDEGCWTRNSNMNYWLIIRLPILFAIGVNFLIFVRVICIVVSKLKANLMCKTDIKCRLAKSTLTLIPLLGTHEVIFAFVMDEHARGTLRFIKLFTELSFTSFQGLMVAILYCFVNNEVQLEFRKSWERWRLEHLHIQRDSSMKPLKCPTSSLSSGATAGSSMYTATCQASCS
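GLP-1R inverse agonism mode: basal reporter luminescence in engineered HEK293 cells measured after one day of compound exposure at 37 deg C, with a 12 min room-temperature detection step.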
DRD3 agonist: agonists of human D3 dopamine receptor; P35462; D3R DiscoveRx beta-arrestin cells, luminescence, 90 min; max activation, %; 0.58% of 410,000 active; in the data active = max activation above about 30%; note: 0% is about no effect
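Cells at 1500/well, incubated overnight, then treated with pinned compounds (dopamine as control) for 90 min at 37 degrees C. DiscoveRx reagent added for 30 - 60 minutes at room temperature; luminescence read.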
GLP1R ag: GLP-1 receptor (human) agonism. P43220. HEK293 GLP-1R CRE-luciferase, luminescence, 4-6 h; cells express a hypersensitive GLP-1R form. Potency, µM (top dose mostly 45.6 µM), for the others: at the top dose activation, most hits filed as activators. 0.007% of 380,000 active. AID 624172; note: potency is the fitted concentration of half-maximal effect; % of control where 0% means no effect
Numbers without * were called inactive; ? = inconclusive; . = no result shown; + = active, no number. This is a sample that favours compounds with a hit; in the whole collection about 4.3% have one here. Unless noted, calls come from the whole dose curve; as a rule, active = well fitted curve in the direction sought with a large enough effect; inconclusive = small, poorly fitted or top-dose-only effect, or another doubt; inactive = no such curve, though single readings can be large; an effect the other way counts as inactive or inconclusive.

SMILES | D3 antag | GLP1R inv ag | DRD3 agonist | GLP1R ag
O=C(NCCOc1ccccc1)c1ccccc1Cl | -15.3 | ? | -20.0 | 0.0%
Cc1ccc(C(=O)NCC(c2ccco2)N2CCCCC2)s1 (centres undefined) | ? | -22.1% | -8.5 | -4.6%
COc1ccc(NC(=O)c2cnn(-c3ccccc3)c2C)c(OC)c1 | -61.1* | 12.2% | 0.4 | 14.2%
Cc1[nH]nc(SCC(=O)N2CCCC2)c1[N+](=O)[O-] | -13.2 | -11.5% | 2.0 | -5.0%
O=C(c1ccc(CNS(=O)(=O)c2ccccc2)cc1)N1CCN(c2ccccn2)CC1 | 33.2 | -15.8% | 1.4 | 0.1%
COC1(C(F)(F)F)NC(=O)N(c2ccc(F)cc2)C1=O (centres undefined) | . | 2.6% | 6.0 | .
O=S(=O)(c1cccs1)N1CCN(CC(O)COc2cc(Cl)ccc2Cl)CC1 (centres undefined) | 13.5 | 7.94µM* | -2.1 | 0.8%
COCCN=c1scc(-c2ccco2)n1/N=C/c1ccc(O)c(O)c1O | 19.0 | 26.8% | 116.7* | 8.8%
CC(=O)N1CCc2cc(Br)cc(S(=O)(=O)N3CCN(c4cccc(C(F)(F)F)c4)CC3)c21 | . | 3.5% | -22.4 | .
OC(COc1ccc(F)cc1Cl)CN1CCC(Cc2ccccc2)CC1 (centres undefined) | -78.9* | ? | -20.3 | 1.7%
CO/N=C\CC(=O)Nc1ccc(Cl)c(Cl)c1 | 2.0 | 3.16µM* | -1.8 | 4.6%
O=C(CN1CCC(n2nnc3cc(C(F)(F)F)ccc32)CC1)N1CCc2ccccc21 | -26.1 | -13.1% | -14.8 | -3.2%
CCOc1ccc(S(=O)(=O)Nc2cccc(C(=O)NCC(c3ccc(OC)cc3)N3CCOCC3)c2)cc1 (centres undefined) | -24.5 | -1.8% | -12.5 | -1.3%
COc1ccc2nc(Sc3c([N+](=O)[O-])nc(C)n3Cc3ccccc3)[nH]c2c1 | -75.4* | ? | -9.8 | -16.3%
COc1ccccc1N1CCN(CC(O)c2ccc3cc[nH]c3c2)CC1 (centres undefined) | -82.2* | ? | -14.6 | 0.3%
Cc1nc(NC(=O)c2c(-c3ccccc3)c(-c3ccccc3)nn(C)c2=O)sc1C | . | ? | 15.5 | .
CN(C)c1ccc(-c2ccnc3c2CC(C)(C(=O)NCCc2ccccc2)O3)cc1 (centres undefined) | -8.1 | ? | -3.7 | -5.2%
COc1ccc(-c2nc3c(C#N)c[nH]n3c2NC2CCCC2)c(OC)c1 | . | 3.6% | -2.8 | .
Cc1cc(Nc2ccc(C)c(Cl)c2)n2nc(-c3ccccc3)nc2n1 | . | 8.2% | -1.3 | .
O=C(NCCOc1ccc(F)cc1)C1CCC(=O)N(CCN2CCOCC2)C1 (centres undefined) | -13.7 | 8.7% | -23.9 | 5.8%
N/C(Cc1cccc2ccccc12)=N\OC(=O)c1ccccc1F | -7.0 | 19.7% | -10.1 | 10.1%
CCC1Nc2ncnc(N3CCN(c4ccccc4)CC3)c2N(Cc2ccc(C)cc2)C1=O (centres undefined) | -138.8* | ? | -61.2 | -2.5%
NC(=O)c1c(NC(=O)c2ccccc2F)sc2c1CCC2 | -8.0 | -17.9% | -8.7 | -2.0%
CCCCN1C(=O)CN(C2CCCCCC2)C(=O)C1c1ccc(OC(C)C)c(OC)c1 (centres undefined) | . | 2.3% | -9.8 | .
Cc1c(C(=O)NCc2ccc(F)cc2)sc(=O)n1Cc1ccc(Cl)c(Cl)c1 | -74.4* | 10µM* | -9.3 | -0.5%
SMILES | D3 antag | GLP1R inv ag | DRD3 agonist | GLP1R ag
CCC(=O)Nc1sc2c(c1C(N)=O)CCN(C(C)=O)C2 | ? | 4.7% | 2.5 | -6.1%
FC(F)(F)c1cccc(Sc2nc(-c3ccccc3)nnc2C(F)(F)F)c1 | -61.3* | 0.7% | -8.1 | -17.5%
O=C(CCN1CCOCC1)Nc1c(-c2ccccc2)c2cc(Br)ccc2[nH]c1=O | 17.6 | 1.6% | -1.6 | 5.4%
COc1ccc(NC(=S)Nc2ccc3nsnc3c2)cc1 | -61.5* | 4.2% | -38.5 | 3.9%
CCN(CC)c1ccc(NC(=O)Cn2nc(C)n3cccc3c2=O)c(C)c1 | . | -1.3% | -10.8 | .
Cc1cccc(C)c1OCC(O)CN1CCN(c2ccccc2)CC1 (centres undefined) | -15.1 | ? | 63.4* | -0.6%
O=C(Cc1ccccc1)Nc1ccccc1N1CCOCC1 | -52.4* | -3.8% | 4.9 | -0.9%
O=C(/C=C\c1ccccc1)NC1CC(=O)N(c2ccccc2)C1 (centres undefined) | . | 1.1% | 45.2* | .
Cc1ccc(-n2nnnc2SCC(=O)Nc2ccc(N3CCN(C)CC3)cc2)c(C)c1 | -11.0 | 3.55µM* | -6.0 | 12.0%
COc1ccc(-c2cc(C(=O)N3CCN(c4ccccn4)CC3)c3ccccc3n2)cc1 | 17.5 | -27.3% | 33.3* | -5.5%
COc1ccc(-n2ncc(Cl)c(Cl)c2=O)cc1 | -74.4* | ? | -6.9 | -9.0%
Cc1ccc(Nc2nc3nonc3nc2Nc2cccc(C(F)(F)F)c2)cc1Cl | . | ? | -18.8 | .
Cc1cc(N2CCCC2)nc2ccc(NC(=S)NCCCN3CCC(C)CC3)cc12 | -65.6* | 5.01µM* | -22.7 | -2.3%
CCCSS/C(CCO)=C(/C)N(C=O)Cc1cnc(C)nc1N | . | . | . | -3.5%
Cc1ccc(CN2CCN(c3ncccn3)CC2)o1 | -54.4* | 0.9% | -8.1 | 3.4%
CCc1nn(C(CC)C(=O)NCCCN2CC(C)CC(C)C2)c(=O)c2cc3oc(C)cc3n12 (centres undefined) | -57.5* | ? | -21.8 | 2.9%
CC1(C)Cc2c(ccc3ccccc23)/C(=C/C#N)N1 | + | -9.5% | -12.5 | 17.9%
COc1ccc(Cl)c(-c2cc(C(=O)Nc3ccccc3)[nH]n2)c1 | 0.0 | ? | -19.2 | ?
CC(=O)c1ccc(N2CCN(CC(O)COC(c3ccccc3)c3ccccc3)CC2)cc1 (centres undefined) | -69.2* | ? | -23.0 | 2.7%
O=C(Nc1ncccc1O)c1cc2ccccc2o1 | -4.7 | 11.2µM* | -0.5 | -25.8%
CCOCCCn1c(=N)c(C(=O)NC(C)c2ccccc2)cc2c(=O)n3cccc(C)c3nc21 (centres undefined) | . | 19.1% | -3.2 | -2.3%
CC1C/C(=N/N2C(=O)CSC2=S)CC(C)(C)C1 (centres undefined) | -63.5* | -1.5% | -6.8 | -10.1%
O=C1OCCN1C(=O)[C@H]1[C@H](c2ccccc2)C(c2cccc(Cl)c2)=NN1c1ccccc1 | 2.1 | ? | 39.0* | -1.2%
